In the library only some 0.83% were active in any assay of this set; here they are far more common.
NR5A2 inv ag: inverse agonists of human LRH-1 (NR5A2); O00482; HEK293T StAR-luciferase reporter, LRH-1 transfected, 24 h; inhibition, % at 3.6 µM; actives 0.13% (n = 360,000);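 active = inhibition above the mean inhibition of all tested compounds plus 3 SD, cut at about 73% in these data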;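 note: 0% = DMSO wells and 100% = reporter-only cells lacking LRH-1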
SRC3 inh: inhibitors of human steroid receptor coactivator 3 (SRC3); actives 0.17% (n = 360,000); inhibition, % at 3.6 µM; AID 588352; HEK293 GAL4-SRC3 luciferase reporter, luminescence; Q9Y6Q9;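 active = inhibition above a per-campaign cutoff, the mean of all compounds plus 3 SD, cut at about 60% in these data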;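 note: 0% = DMSO-treated cells and 100% = gossypol-treated cells at 36 µM; higher means less SRC3-driven luciferase light from the GAL4 reporter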
SRC1 inh: inhibitors of human steroid receptor coactivator 1 (SRC1); inhibition, % at 3.6 µM; HEK293 GAL4-SRC1 luciferase reporter, luminescence; Q15788; actives 0.12% (n = 360,000);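 active = inhibition above the campaign mean plus 3 SD, with each screening campaign given its own cutoff, cut at about 60% in these data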;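 note: 0% = DMSO treated cells and 100% = gossypol at 36 µM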
Gli-Sufu antag: antagonists of Gli-Sufu signaling; Sufu-KO-LIGHT fibroblasts, Gli luciferase reporter luminescence; actives 0.74% (n = 340,000); AID 588413; inhibition, % at 5 µM;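 active = inhibition above about 55%, limit read from the data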;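 note: 0% = DMSO-treated cells and 100% = wells with medium but no cells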
SRC2 inh: human SRC2 (NCOA2) inhibition. Q15596. HEK293 GAL4-SRC2 luciferase reporter, luminescence. inhibition, % at 9 µM. actives 0.17% (n = 370,000). AID 651957;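 active = inhibition above the mean inhibition of all tested compounds plus 3 SD, set per campaign, cut at about 52% in these data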;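 note: 0% = DMSO treated cells and 100% = cells given Gossypol at 36 µM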
Target sequence (Q15596 whole entry, looked up, the tested form may be a part): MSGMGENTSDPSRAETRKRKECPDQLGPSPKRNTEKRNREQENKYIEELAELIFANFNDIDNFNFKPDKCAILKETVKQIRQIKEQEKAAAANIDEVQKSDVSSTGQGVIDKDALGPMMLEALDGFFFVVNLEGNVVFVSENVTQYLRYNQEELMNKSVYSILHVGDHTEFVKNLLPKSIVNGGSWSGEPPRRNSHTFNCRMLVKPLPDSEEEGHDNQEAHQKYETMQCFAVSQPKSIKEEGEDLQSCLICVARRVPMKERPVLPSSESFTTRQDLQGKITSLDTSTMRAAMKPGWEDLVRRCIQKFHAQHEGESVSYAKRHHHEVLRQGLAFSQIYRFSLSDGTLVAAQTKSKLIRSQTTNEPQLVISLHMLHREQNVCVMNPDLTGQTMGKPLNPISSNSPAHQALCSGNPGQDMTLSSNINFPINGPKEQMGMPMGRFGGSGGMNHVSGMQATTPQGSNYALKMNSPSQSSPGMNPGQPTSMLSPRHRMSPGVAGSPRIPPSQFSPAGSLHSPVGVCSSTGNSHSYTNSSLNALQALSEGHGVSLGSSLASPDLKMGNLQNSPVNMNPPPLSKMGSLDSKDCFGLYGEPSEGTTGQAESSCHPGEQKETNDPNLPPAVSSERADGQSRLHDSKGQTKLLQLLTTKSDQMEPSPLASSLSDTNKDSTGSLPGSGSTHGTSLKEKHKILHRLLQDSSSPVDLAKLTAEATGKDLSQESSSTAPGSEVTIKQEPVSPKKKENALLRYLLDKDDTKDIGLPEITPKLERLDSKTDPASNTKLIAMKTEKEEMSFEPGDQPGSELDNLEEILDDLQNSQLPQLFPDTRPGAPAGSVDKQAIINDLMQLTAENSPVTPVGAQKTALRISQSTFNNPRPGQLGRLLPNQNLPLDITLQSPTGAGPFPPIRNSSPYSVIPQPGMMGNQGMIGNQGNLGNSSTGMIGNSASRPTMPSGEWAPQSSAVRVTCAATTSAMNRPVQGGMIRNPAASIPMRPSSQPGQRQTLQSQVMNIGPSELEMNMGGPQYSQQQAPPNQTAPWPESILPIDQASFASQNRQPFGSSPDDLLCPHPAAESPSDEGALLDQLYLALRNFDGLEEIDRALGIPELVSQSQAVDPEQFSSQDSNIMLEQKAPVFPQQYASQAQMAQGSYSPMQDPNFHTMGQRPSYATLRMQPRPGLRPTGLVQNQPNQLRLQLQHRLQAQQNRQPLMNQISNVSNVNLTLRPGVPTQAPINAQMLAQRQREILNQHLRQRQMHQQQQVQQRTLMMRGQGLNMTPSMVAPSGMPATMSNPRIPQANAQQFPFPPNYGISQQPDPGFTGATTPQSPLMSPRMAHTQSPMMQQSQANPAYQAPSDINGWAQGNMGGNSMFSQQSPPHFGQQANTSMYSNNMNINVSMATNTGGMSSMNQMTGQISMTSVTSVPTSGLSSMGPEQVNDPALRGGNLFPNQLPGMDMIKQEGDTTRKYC
Gli-Sufu confirm: Gli-SUFU antagonism confirmation, single concentration; shares compounds with Gli-Sufu antag; Sufu-KO-LIGHT cells, Gli luciferase reporter, luminescence; inhibition, % at 5 µM; actives 40% (n = 2,500);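 active = mean inhibition at 5 µM reaching about 45%, limit read from the data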;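 note: plate controls were DMSO-treated cells for no effect and wells lacking cells for full effect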
Gli cytotox: counter-screen for Gli-SUFU antagonists: cytotoxicity | shares compounds with Gli-Sufu antag | Sufu-KO-LIGHT cells cytotoxicity, ATP luminescence | cytotoxicity, % at 5 µM | actives 32% (n = 2,500) | AID 651994;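 active = mean cytotoxicity at 5 µM above about 25%, limit read from the data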;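 note: cells exposed to compound overnight for roughly 16 to 18 hours; plate controls were DMSO wells with cells for no effect and medium without cells for full effect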
Wnt3a cs: counter-screen for Gli-SUFU antagonists: Wnt3a reporter inhibition; actives 20% (n = 2,500); AID 651995; Wnt-LIGHT cells, Wnt3a-driven luciferase reporter, luminescence; inhibition, % at 6.25 µM; shares compounds with Gli-Sufu antag;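 active = mean inhibition above about 25%, limit read from the data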
* hit, by the source's call; · = no result given.

SMILES	NR5A2 inv ag	SRC3 inh	SRC1 inh	Gli-Sufu antag	SRC2 inh	Gli-Sufu confirm	Gli cytotox	Wnt3a cs
COC(=O)c1ccccc1NC(=O)CSc1nc(C)cc(C)n1	4	19	-2	4	-24	·	·	·
Cc1cc(NC(=O)Cc2ccccc2)c2ccccc2n1	22	27	38	66*	34	59*	37*	30*
O=C(OC12CCCN(C1)/C(=C/c1ccc(Cl)cc1)C2)c1ccc(Cl)cc1 (stereo not drawn)	·	·	·	·	14	·	·	·
Cn1c(Cc2csc(N)n2)nnc1SCC(=O)NCc1ccccc1	15	3	-3	95*	-2	4	2	-17
CCc1ccccc1NC(=S)N(CCCN1CCN(C)CC1)Cc1cccs1	10	19	0	54	5	17	4	14
COc1ccc(CSc2nnc(SCC(=O)Nc3ccccc3-c3ccccc3)s2)cc1	·	·	·	·	14	·	·	·
O=C(C[C@@H]1C/C=C\C[C@H](NC(=O)OCC2c3ccccc3-c3ccccc32)C(=O)O[C@H](c2ccccc2)CNC1=O)NCCO	-12	7	11	54	-25	59*	34*	-71
CCCCn1c2c(c(=N)c3c1CCC3)CCC2	45	28	30	8	16	·	·	·
C[C@@H]1ON(C)[C@H]2C[C@H]3c4[nH]c5c(-c6ccc7c(c6)OCO7)cccc5c4CCN3C[C@@H]12	·	·	·	·	-31	·	·	·
Cc1cc(C(=O)COc2ccccc2C(N)=O)c(C)n1CC1CCCO1 (stereo not drawn)	33	21	-21	58*	-2	56*	37*	21
COc1cc(S(=O)(=O)NCc2ccncc2)ccc1Br	26	13	5	68*	16	61*	16	30*
CCOC(=O)c1c(NC=O)sc2c1CCC2	10	22	15	70*	15	12	-4	21
COc1cc(C(=O)NNC(=S)NC(=O)c2ccc(F)cc2)cc(OC)c1OC	3	19	12	57*	-22	14	18	-19
COc1ccc(C(=O)NC2CC3CCCC(C2)N3Cc2ccccc2)cc1OC (stereo not drawn)	-2	-16	-20	57*	19	11	-5	-29
Cn1c(N2CCCC2)nc2c1c(=O)n(Cc1ccc(F)cc1)c(=O)n2C	16	5	-13	53	0	12	2	-20
O=C(Nc1nnc(-c2cccs2)o1)c1cccc(F)c1	-16	-30	-1	50	-22	15	24	-36
O=[N+]([O-])c1ccc(N2CCN(C(=S)NCc3ccc(Cl)cc3)CC2)cc1	15	17	-16	58*	24	43	8	-57
COC(=O)[C@]12C[C@H](CC(=O)NCc3ccc(OC)c(OC)c3)C(=O)N(Cc3ccc(Cl)cc3Cl)C1=C[C@H](C(C)(C)C)O[C@@H]2C	·	·	·	·	5	·	·	·
N#Cc1ccccc1N1CCN(S(=O)(=O)c2ccc3c(c2)CCC(=O)N3)CC1	·	·	·	·	3	·	·	·
CC(C)Cn1c(N)c(C(=O)COC(=O)c2ccc3c(c2)OCCO3)c(=O)n(C)c1=O	18	15	-20	15	8	·	·	·
CC1CCN(c2c(NCc3ccc(C(=O)N4c5ccccc5CC4C)cc3)c(=O)c2=O)CC1 (stereo not drawn)	10	-4	-13	57*	-21	57*	0	-35
Cn1c(C(=O)O)c(CC(=O)Nc2ccc3c(c2)OCCO3)c2ccccc21	29	40	29	41	27	·	·	·
COC(=O)c1cc(-c2ccc(C(C)(C)C)cc2)c(=O)n2c1CCC2	·	·	·	·	12	·	·	·
O=S(=O)(c1ccc2c(c1)OCCO2)N1CCN(c2ncnc3sccc23)CC1	36	27	4	64*	38	61*	48*	22
O=C(NC1CCCC1)c1ccc(COc2ccccc2)o1	·	·	·	·	-13	·	·	·
COc1cccc2c1C(=O)C=C(C)C2=O	21	9	-1	17	-9	·	·	·
C=CCn1c(SCc2c(Cl)cccc2Cl)nnc1-c1cccc(C)c1	·	·	·	·	16	·	·	·
Cc1c(C(=O)N2CCCCCC2)c(S(=O)(=O)Nc2ccccc2F)c(C)n1C	-4	9	13	51	5	24	20	8

Assay outcomes: PubChem, several laboratories
